According to the supplement of paper PMC11732987, “Enantioselective OTUD7B fragment discovery through chemoproteomics screening and high-throughput optimisation” (Communications Chemistry, 2025):

Target: T1, ALG13 (UniProt Q9NP73)
T1 sequence (whole entry): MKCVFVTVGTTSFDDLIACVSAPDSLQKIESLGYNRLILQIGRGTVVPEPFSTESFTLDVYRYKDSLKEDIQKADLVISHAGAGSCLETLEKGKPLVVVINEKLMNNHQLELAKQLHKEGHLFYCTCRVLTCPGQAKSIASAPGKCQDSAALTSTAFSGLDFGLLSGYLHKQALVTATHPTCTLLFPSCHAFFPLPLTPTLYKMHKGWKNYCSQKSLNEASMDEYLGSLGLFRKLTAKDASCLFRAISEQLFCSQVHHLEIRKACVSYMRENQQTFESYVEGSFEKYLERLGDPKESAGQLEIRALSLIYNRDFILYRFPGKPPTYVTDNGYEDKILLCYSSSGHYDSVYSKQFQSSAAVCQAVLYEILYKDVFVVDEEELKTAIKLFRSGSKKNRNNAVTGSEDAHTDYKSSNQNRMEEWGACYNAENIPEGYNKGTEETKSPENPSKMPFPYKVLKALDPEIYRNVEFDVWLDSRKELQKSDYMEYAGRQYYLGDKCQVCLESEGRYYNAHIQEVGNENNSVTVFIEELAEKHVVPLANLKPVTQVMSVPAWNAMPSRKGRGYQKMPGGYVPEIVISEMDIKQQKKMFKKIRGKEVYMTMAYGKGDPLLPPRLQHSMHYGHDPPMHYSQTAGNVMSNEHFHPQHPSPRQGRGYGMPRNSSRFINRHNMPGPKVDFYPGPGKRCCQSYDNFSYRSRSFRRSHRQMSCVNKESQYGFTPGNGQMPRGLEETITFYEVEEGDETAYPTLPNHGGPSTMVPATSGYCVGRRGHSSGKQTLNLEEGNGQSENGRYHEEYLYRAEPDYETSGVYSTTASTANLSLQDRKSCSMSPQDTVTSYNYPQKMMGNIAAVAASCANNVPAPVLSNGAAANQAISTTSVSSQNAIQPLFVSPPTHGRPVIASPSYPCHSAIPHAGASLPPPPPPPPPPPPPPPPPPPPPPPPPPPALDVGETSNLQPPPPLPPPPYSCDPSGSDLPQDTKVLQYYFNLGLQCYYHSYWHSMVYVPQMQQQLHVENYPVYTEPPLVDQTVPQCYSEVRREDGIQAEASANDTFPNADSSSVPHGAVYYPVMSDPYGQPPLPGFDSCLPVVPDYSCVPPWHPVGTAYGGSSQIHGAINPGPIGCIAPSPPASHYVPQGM
Experiment: log2 ratio of Biotin-Ahx-Ub-VS probe labelling (fragment/DMSO); higher = less target engagement (more negative = stronger competition), active = hit call of the paper (q ≤ 0.05, log2 ratio ≤ -1)
Conditions: compound concentration: 200 uM; treatment time: 3 h
Method in brief: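 HEK293T lysate in Tris/CHAPS/IGEPAL buffer with protease inhibitors (495 µg per sample) was given fragment at 200 µM or vehicle for 3 h, in triplicate. It then received Biotin-Ahx-Ub-VS at 0.5 µM final for 1 h. Labelled DUBs were NeutrAvidin-enriched, digested with LysC and trypsin, and run by diaPASEF LC-MS/MS. Values are average log2 fragment/vehicle ratios by unpaired t-test on global-median-normalised Spectronaut quantities of proteins with ≥2 unique peptides.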

log2 ratio of Biotin-Ahx-Ub-VS probe labelling, inactive:
Cc1ccc(CN(C)C(=O)CCl)o1 0.042, O=C(CCl)N1CCC[C@@H]1c1ccon1 0.188, COCC1C=CCCN1C(=O)CCl (stereo unspecified) 0.0362, Cl.Cn1c(CNC(=O)CCl)nc2cccnc21 0.0884, Cc1cccc(C)c1NC(=O)CCl 0.022, O=C(CCl)N1CCCC1c1ccsc1 (stereo unspecified) -0.0335, NC(=O)C1CCCCN1C(=O)CCl (stereo unspecified) 0.0736, Cc1cnc2[nH]cc(CCNC(=O)CCl)c2c1 -0.0473, Cc1ccc(CNC(=O)CCl)nc1C.Cl -0.419, O=C(CCl)N1CCN2C(=O)CCC2C1 (stereo unspecified) 0.0971, O=C(CCl)N1CCOCCC1c1ccccc1 (stereo unspecified) -0.00764, O=C(CCl)N1CCc2[nH]c3ccccc3c2C1 -0.37, CN(CCC(O)c1ccc(Br)cc1)C(=O)CCl (stereo unspecified) -0.222, CC(NC(=O)CCl)c1cnn(C2CC2)c1 (stereo unspecified) 0.171, CCN(C(=O)CCl)C1CCS(=O)(=O)C1 (stereo unspecified) -0.231, COc1ccc(-c2csc(NC(=O)CCl)n2)cc1 -0.0925, Cc1noc(N2CCN(C(=O)CCl)CC2)n1.Cl -0.0651, O=C(CCl)N1CCCCCC1c1ncon1 (stereo unspecified) 0.0534, O=C(CCl)N1CCc2sccc2C1 -0.104, O=C(CCl)Nc1ccc2c(c1)OC(F)(F)O2 0.0874, O=C(CCl)N(C1CCCC1)C1CCS(=O)(=O)C1 (stereo unspecified) 0.338
